Inconclusive results are not listed. Active and inactive are the calls of the source. The calls were made as follows, unless noted: active = hit-call score of the fitted dose curve at least 0.9, where 1 is the maximum; inconclusive = response in the unintended direction; inactive = score below 0.9.
How the values were obtained:
[1] = read-out: Cytochrome P450 3A4 (Homo sapiens) (UniProt P08684); test: CLD_CYP3A4_48hr: CellzDirect (CLD) Gene Expression Assay for xenobiotic metabolism (CYP3A4) at 48 hours (AID 2283698)
Method in brief: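 CYP3A4 induction read by qNPA chemiluminescence after 48 h, with fresh dosing solutions on consecutive days, in cultured human hepatocytes (two donors). Vehicle 0.2% DMSO as baseline; microscopy-based cytotoxicity annotated yes/no alongside data.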

[2] = read-out: Cytochrome P450 2B6 (Homo sapiens) (UniProt P20813); test: CLD_CYP2B6_48hr: CellzDirect (CLD) Gene Expression Assay for xenobiotic metabolism (CYP2B6) at 48 hours (AID 2283699);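 also: actives raise transcript level above DMSO so potency reflects induction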
Method in brief: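 CYP2B6 transcript induction, read by quantitative nuclease protection (S1 digestion, chemiluminescent detection) 48 h after dosing, is fitted upward against 0.2% DMSO. Cultured human liver primary cells, two donor preparations, received fresh chemical daily over multiple concentrations.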

[3] = read-out: xenobiotic metabolism (CYP1A2), CYP1A2 (gene 1544); test: CLD_CYP1A2_48hr: CellzDirect (CLD) Gene Expression Assay for xenobiotic metabolism (CYP1A2) at 48 hours (AID 2283703)
Method in brief: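 Cytotoxicity was flagged yes/no from morphology, while CYP1A2 transcript induction was detected by qNPA chemiluminescence after a 48-hour exposure. Human primary hepatocyte cultures from separate donors received fresh dosing solutions daily over two days, with 0.2% DMSO as vehicle and baseline.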

[4] = read-out: xenobiotic metabolism (CYP1A1), CYP1A1 (gene 1543); test: CLD_CYP1A1_48hr: CellzDirect (CLD) Gene Expression Assay for xenobiotic metabolism (CYP1A1) at 48 hours (AID 2283705)
Method in brief: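 CYP1A1 transcript measured by quantitative nuclease protection (chemiluminescent) 48 h after two daily treatments of human hepatocyte cultures, versus 0.2% DMSO. Morphology-based cytotoxicity flags accompany data; two donor preparations used.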

[5] = read-out: sulfotransferase (SULT2A), SULT2A1 (gene 6822); test: CLD_SULT2A_48hr: CellzDirect (CLD) Gene Expression Assay for sulfotransferase (SULT2A) at 48 hours (AID 2283710);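 also: hits raise SULT2A1 transcript above the 0.2% DMSO vehicle baseline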
Method in brief: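 SULT2A1 transcript measured by qNPA chemiluminescence in human primary hepatocyte cultures after 48 h, with fresh dosing solutions on two consecutive days; gain-of-signal fitting against 0.2% DMSO vehicle; cytotoxicity annotated from phase-contrast morphology.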

[6] = STM_H9_OrnithineISnorm_perc: Stemina devTOX quickPredict H9 human embryonic stem cell (hESC)-based Assay for Ornithine (ORN) Metabolite Biomarker, Normalized (AID 2283712; active = hit-call score of the fitted dose curve at least 0.9, where 1 is the maximum; inactive = score below 0.9;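 also: ornithine released into spent medium during last day measured by mass spectrometry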)
Method in brief: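 Ornithine secreted by H9 hESCs after 72h compound treatment (daily media/compound renewal) was quantified in final-day media by UPLC-HRMS. Values are isotope-standard-normalized, expressed relative to 0.1% DMSO, fitted in positive direction.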

[7] = STM_H9_CystineISnorm_perc: Stemina devTOX quickPredict H9 human embryonic stem cell (hESC)-based Assay for Cystine (CYSS) Metabolite Biomarker, Normalized (AID 2283713; active = hit-call score of the fitted dose curve at least 0.9, where 1 is the maximum; inactive = score below 0.9)
Method in brief: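 Cells are held undifferentiated and treated for 72h, receiving fresh medium with compound every 24h. Cystine secreted during the final day is quantified by UPLC-HRMS against a labeled spike-in, then expressed relative to the DMSO vehicle median.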

[8] = CEETOX_H295R_MTT_cell_viability: Viability Assessment in the CeeTox HT-H295R MTT Assay (AID 2283718; active = hit-call score of the fitted dose curve at least 0.9, where 1 is the maximum; inactive = score below 0.9)
Method in brief: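 H295R cells prestimulated 48 h with 10 uM forskolin, then exposed 48 h to test chemical (0.1% DMSO final). Viability by MTT (0.5 mg/ml, 4 h, 37 C), absorbance 570/650 nm; percent change versus DMSO, bidirectional fit.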

[9] = read-out: ABC Transporter (ABCB11), ABCB11 (gene 8647); test: CLD_ABCB11_48hr: CellzDirect (CLD) Gene Expression Assay for ABC Transporter (ABCB11) at 48 hours (AID 2283697)
Method in brief: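 Induction of ABCB11 mRNA relative to 0.2% DMSO, measured at 48 h by qNPA chemiluminescence. Cultured human hepatocytes (two donors) received fresh dosing solutions at several concentrations on two consecutive days.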

[10] = CLD_ACTIN_48hr: CellzDirect (CLD) Gene Expression Assay for Baseline Control (Actin) at 48 hours (AID 2283702)
Method in brief: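 Background-control actin mRNA read by qNPA chemiluminescence at 48 h. Human hepatocyte cultures from two donors received fresh multi-concentration chemical doses daily for two days; 0.2% DMSO served as vehicle baseline.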

[11] = STM_H9_OrnCyssISnorm_ratio: Stemina devTOX quickPredict H9 human embryonic stem cell (hESC)-based Assay for Ornithine (ORN):Cystine (CYSS) Ratio (AID 2283714)
Method in brief: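 H9 hESC, 72h, q24h re-dose; last-day media → acetonitrile deproteinization → UPLC-HRMS. ORN:CYSS ratio from isotope-normalized EIC areas, vs 0.1% DMSO; MTX references on each plate.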

[12] = read-out: Cytochrome P450 2C9 (Homo sapiens) (UniProt P11712); test: CLD_CYP2C9_48hr: CellzDirect (CLD) Gene Expression Assay for xenobiotic metabolism (CYP2C9) at 48 hours (AID 2283701; active = hit-call score of the fitted dose curve at least 0.9, where 1 is the maximum; inactive = score below 0.9)
Method in brief: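 mRNA level measured by quantitative nuclease protection (S1 digestion, chemiluminescent detection) in lysates of human primary hepatocytes exposed 48 h with daily re-dosing. Induction fitted positively versus 0.2% DMSO; morphology-based cytotoxicity flagged yes/no.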

[13] = read-out: organic anion transporter (SLCO1B1), SLCO1B1 (gene 10599); test: CLD_SLCO1B1_48hr: CellzDirect (CLD) Gene Expression Assay for organic anion transporter (SLCO1B1) at 48 hours (AID 2283707)
Method in brief: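 SLCO1B1 transcript quantified by qNPA with chemiluminescent readout after 48 h of once-daily chemical exposure. Cultured human primary hepatocytes came from two donors, with 0.2% DMSO vehicle; positive-direction fitting against DMSO, cytotoxicity flagged by morphology.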

[14] = read-out: Glyceraldehyde-3-phosphate dehydrogenase (Homo sapiens) (UniProt P04406); test: CLD_GAPDH_48hr: CellzDirect (CLD) Gene Expression Assay for Baseline Control (Glyceraldehyde 3-phosphate dehydrogenase) at 48 hours (AID 2283706);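 also: active means higher GAPDH mRNA than DMSO vehicle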
Method in brief: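 GAPDH baseline-control readout: qNPA chemiluminescent mRNA quantitation in human liver primary cells 48 h after daily dosing on two consecutive days, vehicle 0.2% DMSO; gain of signal fitted against DMSO, cytotoxicity flagged by phase-contrast morphology.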

[15] = read-out: HMG-CoA synthase (HMGCS2), HMGCS2 (gene 3158); test: CLD_HMGCS2_48hr: CellzDirect (CLD) Gene Expression Assay for HMG-CoA synthase (HMGCS2) at 48 hours (AID 2283711)
Method in brief: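 mRNA induction read by qNPA chemiluminescence, 48 h after dosing. Cultured primary human liver cells (two donor preparations) received fresh compound daily over two days against 0.2% DMSO vehicle; morphology-based cytotoxicity noted alongside.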

[16] = read-out: glucuronosyltransferase (UGT1A1), UGT1A1 (gene 54658); test: CLD_UGT1A1_48hr: CellzDirect (CLD) Gene Expression Assay for glucuronosyltransferase (UGT1A1) at 48 hours (AID 2283709);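 also: actives increase expression relative to DMSO so potency refers to induction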
Method in brief: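 Quantitative nuclease protection assay (chemiluminescent) for UGT1A1 mRNA at 48 h in human hepatocyte cultures from two donors, redosed daily with fresh solutions. Induction fitted relative to 0.2% DMSO; phase-contrast morphology annotated cytotoxicity.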

Measured: AC50

Cytochrome P450 3A4 (Homo sapiens), sequence (P08684 whole entry, looked up): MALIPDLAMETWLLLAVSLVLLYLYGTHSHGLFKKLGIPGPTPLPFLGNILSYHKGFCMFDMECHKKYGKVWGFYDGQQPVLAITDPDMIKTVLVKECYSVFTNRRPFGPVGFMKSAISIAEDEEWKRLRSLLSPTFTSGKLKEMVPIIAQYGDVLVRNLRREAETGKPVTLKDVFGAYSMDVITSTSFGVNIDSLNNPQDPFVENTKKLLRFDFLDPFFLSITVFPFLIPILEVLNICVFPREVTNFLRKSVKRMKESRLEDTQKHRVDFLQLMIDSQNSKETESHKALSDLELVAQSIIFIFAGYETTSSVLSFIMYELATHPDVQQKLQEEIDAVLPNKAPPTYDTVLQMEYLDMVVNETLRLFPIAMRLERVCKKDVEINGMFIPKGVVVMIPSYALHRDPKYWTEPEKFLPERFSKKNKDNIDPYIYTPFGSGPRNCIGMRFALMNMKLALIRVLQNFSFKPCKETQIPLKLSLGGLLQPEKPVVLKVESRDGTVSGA
Glyceraldehyde-3-phosphate dehydrogenase (Homo sapiens), sequence (P04406 whole entry, looked up): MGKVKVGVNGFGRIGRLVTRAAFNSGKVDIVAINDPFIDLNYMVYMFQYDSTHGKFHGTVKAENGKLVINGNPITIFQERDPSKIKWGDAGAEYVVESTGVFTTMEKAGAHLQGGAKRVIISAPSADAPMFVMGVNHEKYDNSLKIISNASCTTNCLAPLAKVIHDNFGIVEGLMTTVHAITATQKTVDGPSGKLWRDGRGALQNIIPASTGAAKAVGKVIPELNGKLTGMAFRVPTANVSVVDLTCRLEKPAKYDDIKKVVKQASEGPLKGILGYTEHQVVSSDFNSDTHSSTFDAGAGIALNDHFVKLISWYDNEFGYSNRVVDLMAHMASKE

CCC(C)n1c(=O)[nH]c(C)c(Br)c1=O (stereo unspecified)
inactive: [1] | [5] | [6] | [7] | [8]
active: [2] 3.28 µM | [3] 11.8 µM | [4] 8.72 µM

CCNC(=O)NC(=O)C(C#N)=NOC
active: [11] 77 µM
inactive: [9] | [1] | [10] | [3] | [4] | [5] | [6] | [7]

CCOc1cc(C(C)(C)C)ccc1C1COC(c2c(F)cccc2F)=N1 (stereo unspecified)
inactive: [12] | [13] | [8]
active: [1] 1.9 µM | [2] 2.11 µM | [3] 20 µM | [4] 30.3 µM | [5] 7.73 µM

CCCCC(C#N)(Cn1cncn1)c1ccc(Cl)cc1 (stereo unspecified)
inactive: [12] | [7] | [8]
active: [1] 20 µM | [2] 4.45 µM | [3] 11.7 µM | [4] 35.1 µM | [6] 76 µM | [11] 77.9 µM

CC(C)=CC1C(C(=O)OCc2coc(Cc3ccccc3)c2)C1(C)C (stereo unspecified)
active: [2] 20 µM
inactive: [3] | [14] | [13] | [5]

Cc1cc(C)nc(Nc2ccccc2)n1
active: [2] 1.61 µM | [3] 7.9 µM | [4] 3.97 µM | [7] 7.74 µM
inactive: [1] | [12] | [5] | [15] | [6]

COCC(=O)N(c1c(C)cccc1C)C(C)C(=O)OC (stereo unspecified)
active: [2] 3.08 µM | [5] 20 µM
inactive: [12] | [3] | [4] | [16] | [15] | [8]

COP(=S)(OC)Oc1ccc([N+](=O)[O-])c(C)c1
inactive: [5] | [8]
active: [1] 0.0472 µM | [2] 2.67 µM | [3] 3.97 µM | [4] 20 µM

O=C1C2CC=CCC2C(=O)N1SC(Cl)(Cl)Cl (stereo unspecified)
inactive: [9] | [2] | [4] | [13] | [5] | [6] | [7] | [8]

COCC(C)N(C(=O)CCl)c1c(C)csc1C (stereo unspecified)
active: [2] 5.14 µM
inactive: [9] | [4] | [14] | [13] | [16]

— PubChem BioAssay (EPA / NIEHS)
